PubChem BioAssay (NCI)
About 83,000 compounds went through this panel and 20% of them were active in at least one assay; those are over-represented in the sample as a whole.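 Values shown are percent growth following 48 h exposure of cells in 96-well plates to a single concentration of compound; below 10 was considered active.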 Unmarked numbers belong to inactive results. Active and inactive are the calls of the source.

Columns and labels:
Test in all cases: NCI-60 one-dose screen, 48 h (100 = growth as untreated, 0 = no growth, -100 = all killed)
Settings in all cases: 10 µM unless noted
[1] = test system: NCI-H23 lung
[2] = test system: NCI-H322M lung
[3] = test system: NCI-H460 lung
[4] = test system: HOP-92 NSCLC
[5] = test system: NCI-H522 lung
[6] = test system: A549/ATCC NSCLC
[7] = test system: 786-0 renal
[8] = test system: DU-145 prostate
[9] = test system: K-562 leukemia
[10] = test system: MALME-3M melanoma
[11] = test system: MDA-MB-231 breast
[12] = test system: RXF 393 renal
[13] = test system: SF-268 CNS
[14] = test system: SF-295 CNS
[15] = test system: SF-539 CNS
[16] = test system: UACC-257 melanoma
[17] = test system: M14 melanoma
[18] = test system: HCT-15 colon
[19] = test system: COLO 205 colon
[20] = test system: HOP-62 NSCLC

Work on `O=C(/C=C/c1ccc(C(F)(F)F)cc1)c1ccc(Nc2nc(NCCO)nc(Nc3ccc(Cl)cc3)n2)cc1` yielded a growth [1] of 76.4%, a growth [2] of 86.1% and a growth [3] of 28.7%. It also gave a growth [4] of 70.5%, a growth [5] of 65.3% and a growth [6] of 26.6%. For the same compound, the growth [7] was -41% (active), the growth [8] was 58% and the growth [9] was 12.5%. The growth [10] was 96.3%, the growth [11] was 59.3% and the growth [12] was 42.8%. The growth [13] was 50.6%, the growth [14] was 79.6% and the growth [15] was 51.3%. The growth [16] was 92.1%, the growth [17] was 54.7% and the growth [18] was 6.59% (active).
`CC[C@H](C)[C@@H](C(=O)OC)n1cc(CNC(=O)[C@@H](Cc2ccccc2)NC(=O)OCc2ccccc2)nn1` gave a growth [1] of 104%, a growth [2] of 95.5% and a growth [3] of 104%. The growth [4] was 96.4%, the growth [5] was 87.4% and the growth [6] was 87.2%. The growth [7] was 106%, the growth [19] was 122% and the growth [8] was 104%. The growth [9] was 95.9%, the growth [10] was 100% and the growth [11] was 101%. The growth [12] was 104%, the growth [13] was 93.8% and the growth [14] was 99.4%. The growth [15] was 104%, the growth [16] was 95.8% and the growth [17] was 109%. It also gave a growth [18] of 97.5%.
`COC(=O)C1=Nc2ccc(F)cc2/C1=C/c1sc(=S)[nH]c1O` was tested, and the growth [1] was 28.6%, the growth [2] was 29% and the growth [3] was 3.2% (active). The growth [4] was 22.9%, the growth [5] was -33.3% (active) and the growth [6] was 17.7%. For the same compound, the growth [7] was 9.99% (active), the growth [19] was -2.37% (active) and the growth [8] was 11.9%. The growth [9] was 8.26% (active), the growth [10] was 60.8% and the growth [11] was 16.8%. It also gave a growth [12] of 30.4%, a growth [13] of 13.1% and a growth [14] of 13.8%. For the same compound, the growth [15] was -26.6% (active), the growth [16] was 45.9% and the growth [17] was 2.31% (active). The growth [18] was 10.7%.
In the case of `O=c1oc2ccc(Br)cc2c(=O)n1-c1ccc(I)cc1F`, the growth [1] is reported as 1.15% (active), the growth [2] is reported as 4.56% (active) and the growth [3] is reported as 3.43% (active). For the same compound, the growth [4] was -16.6% (active), the growth [5] was -13.4% (active) and the growth [6] was 6.38% (active). The growth [7] was 2.68% (active), the growth [19] was 51.2% and the growth [8] was 13.6%. For the same compound, the growth [9] was 5.48% (active), the growth [10] was -28.3% (active) and the growth [11] was -19.1% (active). The growth [12] was -1.04% (active), the growth [13] was 6.16% (active) and the growth [14] was -61.3% (active). The growth [15] was 1.29% (active), the growth [16] was -16.3% (active) and the growth [17] was -9.72% (active). For the same compound, the growth [18] was 1.62% (active).
`Cc1ccc(OCCCCCCNCCO)c(C)c1` showed a growth [1] of 19.8%, a growth [2] of 11.1% and a growth [20] of 10.1%. For the same compound, the growth [3] was -20.9% (active), the growth [4] was 12.8% and the growth [6] was 5.92% (active). The growth [7] was 11.3%, the growth [19] was 1.75% (active) and the growth [8] was 21.5%. The growth [9] was 6.98% (active), the growth [10] was -0.226% (active) and the growth [11] was 18%. The growth [12] was -2.46% (active), the growth [13] was 4.83% (active) and the growth [15] was -14.7% (active). The growth [16] was -8.91% (active), the growth [17] was -0.43% (active) and the growth [18] was 22.8%.
Compound `CCN(CC)CCNC(=O)C(Cl)=C1C(Cl)=C(Cl)C(Cl)=C1Cl` has a growth [1] of 55.9%, a growth [2] of 81.7% and a growth [3] of 19.3%. The growth [4] was 53.8%, the growth [5] was -14.7% (active) and the growth [6] was 46.6%. For the same compound, the growth [7] was 90.1%, the growth [19] was 54.5% and the growth [8] was 48.4%. The growth [9] was 24.2%, the growth [10] was 58% and the growth [11] was 50.1%. The growth [12] was 66.9%, the growth [13] was 52% and the growth [14] was 71.7%. For the same compound, the growth [15] was 60.1%, the growth [16] was 44.3% and the growth [17] was 38.7%. The growth [18] was 50.5%.
With `CCCCN1CCN(c2ccc3nc(-c4ccc5nc(-c6ccc(C(F)(F)F)cc6)[nH]c5c4)[nH]c3c2)CC1` the growth [1] was -85.1% (active), the growth [2] was -94.1% (active) and the growth [3] was -79.9% (active). The growth [4] was -13.5% (active), the growth [5] was -38.2% (active) and the growth [6] was -71.9% (active). The growth [7] was -84.9% (active), the growth [8] was -95.5% (active) and the growth [9] was -65.8% (active). For the same compound, the growth [10] was -74.2% (active), the growth [11] was -88.9% (active) and the growth [12] was -82% (active). For the same compound, the growth [13] was -71.8% (active), the growth [14] was -84% (active) and the growth [15] was -92.8% (active). The growth [16] was -16.2% (active), the growth [17] was -63.5% (active) and the growth [18] was -79% (active).
In the case of `NCCOc1ccccc1/C=C1\c2ccccc2-c2ccc([N+](=O)[O-])cc21`, the growth [1] is reported as 1.49% (active), the growth [2] is reported as 51.1% and the growth [3] is reported as -85.1% (active). The growth [4] was -1.14% (active), the growth [5] was 21.3% and the growth [6] was -74.6% (active). For the same compound, the growth [7] was -41.5% (active), the growth [19] was -75.4% (active) and the growth [8] was -42.3% (active). The growth [9] was -44.9% (active), the growth [10] was 26% and the growth [11] was 17.9%. For the same compound, the growth [12] was 1.55% (active), the growth [13] was 18.1% and the growth [14] was 6.73% (active). The growth [15] was 8.01% (active), the growth [16] was 63.9% and the growth [17] was 0.981% (active). For the same compound, the growth [18] was -52.7% (active).
